Assay results: PubChem BioAssay (NCATS)
Inconclusive results are not listed. Where a call stands in place of a potency, no number is given. The source made the active and inactive calls. Calls come from the whole dose curve; as a rule, active = well fitted inhibition curve with a large enough effect; inconclusive = small, poorly fitted or top-dose-only effect; inactive = no such curve, though single readings can be large or run the other way.

molecular target: Retinal dehydrogenase 2 (Homo sapiens) (UniProt O94788); assay: qHTS for Inhibitors of the Aldehyde Dehydrogenase Family (ALDH1A2) Confirmation screens (AID 2061314); conditions: ALDH1A2 enzyme inhibition qHTS confirmation; series mostly up to 45.9 µM; note: nearly all actives have a fitted effect of over 65% in size
Potency is the fitted concentration of half-maximal effect.

Row | SMILES | Potency
1 | O=S(=O)(Nc1ccc(OC(F)(F)F)cc1)c1ccc(N2CCCCS2(=O)=O)cc1 | inactive
2 | CCc1noc(-c2nc(Cc3cccc(F)c3)no2)n1 | inactive
3 | O=c1cc2nc(-c3ccccc3)nc(SCc3cccc(Br)c3)n2[nH]1 | inactive
4 | Cc1ccc(CCNC(=O)c2c(C)oc3nc(C)nc(N4CCOCC4)c23)cc1 | inactive
5 | COc1cccc(-c2nnc(-c3ccccc3NC(=O)c3cccc(C(F)(F)F)c3)o2)c1 | inactive
6 | O=C(CC1N=C2c3ccccc3N=C(SCc3cccc(F)c3)N2C1=O)NCc1cccs1 (centres undefined) | inactive
7 | CCOc1ccc(N(C)S(=O)(=O)c2cc(-c3cc(C)no3)ccc2OC)cc1 | inactive
8 | Fc1cc(F)cc(Cc2nc3nccc(-c4cccnc4)n3n2)c1 | inactive
9 | COc1ccc(S(=O)(=O)N2CCOC[C@H](Oc3ccc(C(F)(F)F)cc3)C2)cc1 | inactive
10 | CCOc1ccc(C(=O)Nc2ccc(S(=O)(=O)N3CCCCC3c3cccnc3)cc2)cc1 (centres undefined) | inactive
11 | COc1ccc(S(=O)(=O)NCC(c2ccco2)N2CCOCC2)cc1C (centres undefined) | inactive
12 | COc1ccc(-c2nnc(SCC(=O)Nc3cccc(C(F)(F)F)c3)nc2-c2ccc(OC)cc2)cc1 | inactive
13 | CN(C)C(=O)CN1C(=O)CO[C@H](c2ccc(NS(=O)(=O)c3cccc(F)c3)cc2)[C@H]1CO | inactive
14 | Cc1nn2c(=O)cc(COC(=O)c3ccc(F)cc3)nc2s1 | inactive
15 | COc1ccc(NC(=O)CN2C(=O)COc3ccc(S(=O)(=O)N4CCOCC4)cc32)cc1 | inactive
16 | COc1ccc(C(CNC(=O)c2cccc([N+](=O)[O-])c2)N2CCOCC2)cc1 (centres undefined) | inactive
17 | COc1cccc(-c2cccc(C(=O)N3CCN([S+](=O)([O-])c4ccccc4)CC3)c2)c1 | inactive
18 | CCc1nn2c(=O)c(S(=O)(=O)Nc3ccc(C(C)C)cc3)c(C)nc2s1 | inactive
19 | COc1cc2nc(NC(=O)c3ccc(S(=O)(=O)N4CCOCC4)cc3)sc2cc1OC | inactive
20 | Cc1ccc(-n2c(-c3cccc(C)c3)nc3c(cnn3-c3ccccc3)c2=O)cc1 | inactive
21 | O=C1COCCN1C1CCN(S(=O)(=O)c2cccc(C(F)(F)F)c2)CC1 | inactive
22 | NS(=O)(=O)c1ccc(-n2nc(-c3ccncc3)nc2C2CCOC2)cc1 (centres undefined) | inactive
23 | COc1ccc(C(=O)Nc2ccc(-c3cc(C(F)(F)F)nn3-c3ccccc3)cc2)cc1OC | inactive
24 | COc1ccccc1-c1[nH]nc2ncc(C(=O)NCCc3ccccn3)nc12 | 39.8 µM (active)
